# Laboratory results taken from the supplement of paper PMC10105736.
# A number with no mark means an inactive call.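 How the source made its calls: active = MAPPIT score above the 99th percentile of random reference set scores in the same batch; inactive = at or below it.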
# B1: 14-3-3zeta (protein)
# chain: MSTVDKEELVQKAKLAEQSERYDDMAQAMKSVTETGVELSNEERNLLSVAYKNVVGARRSSWRVISSIEQKTEASARKQQLAREYRERVEKELREICYEVLGLLDKYLIPKASNPESKVFYLKMKGDYYRYLAEVATGDARNTVVDDSQTAYQDAFDISKGKMQPTHPIRLGLALNFSVFYYEILNSPDKACQLAKQAFDDAIAELDTLNEDSYKDSTLIMQLLRDNLTLWTSDTQGDEAEPQEGGDN
# B2: CSN4 (protein)
# chain: MAANYGISTAALRSQLMGLINFTGTHKDQADKYRQLLKTVLTNTGQELIDGLRLFVEAIVNEHVSLVISRQILNDVGSELSKLPDDLSKMLSHFTLEKVNPRVISFEEQVAGIRFHLANIYERNQQWRDAATVLVGIPLETGQKQYSVECKLGTYLKIARLYLEDNDSVQAELFINRASLLQAETNSEELQVLYKVCYARVLDYRRKFIEAAQRYNELSYRKIVDQGERMTALKKALICTVLASAGQQRSRMLATLFKDERCQHLPAYGILEKMYLERIIRRSELQEFEALLQDHQKAATSDGSSILDRAVFEHNLLSASKLYNNITFEELGALLDIPAVKAEKIASQMITEGRMNGHIDQISAIVHFENRELLPQWDRQIQSLCYQVNSIIEKISVAEPDWMDNLN
# B3: mod (protein)
# chain: MAQKKAVTVKGKKATNGEEKPLAKRVTKSTKVQEEETVVPQSPSKKSRKQPVKEVPQFSEEDESDVEEQNDEQPGDDSDFETEEAAGLIDDEAEEDEEYNSDDEEDDDDDELEPGEVSKSEGADEVDESDDDEEAPVEKPVSKKSEKANSEKSEENRGIPKVKVGKIPLGTPKNQIVFVTNLPNEYLHKDLVALFAKFGRLSALQRFTNLNGNKSVLIAFDTSTGAEAVLQAKPKALTLGDNVLSVSQPRNKEENNERTVVVGLIGPNITKDDLKTFFEKVAPVEAVTISSNRLMPRAFVRLASVDDIPKALKLHSTELFSRFITVRRISQESISRTSELTLVVENVGKHESYSSDALEKIFKKFGDVEEIDVVCSKAVLAFVTFKQSDAATKALAQLDGKTVNKFEWKLHRFERSTSGRAILVTNLTSDATEADLRKVFNDSGEIESIIMLGQKAVVKFKDDEGFCKSFLANESIVNNAPIFIEPNSLLKHRLLKKRLAIGQTRAPRKFQKDTKPNFGKKPFNKRPAQENGGKSFVKRARF
# B4: emb (protein)
# chain: MATMLTSDEAGKLLDFSQKLDINLLDKIVEVVYTAQGEQLRLAQSILTTLKEHPEAWTRVDSILEYSQNQRTKFYALQILEEVIKTRWKVLPRNQCEGIKKYVVSLIIKTSSDPIVMEQNKVYLNKLNMILVHILKREWPRNWETFISDIVGASKTNESLCMNNMVILKNLSEEVFDFSQGQITQTKAKHLKDTMCSEFSQIFTLCSFVLENSMNAALIHVTLETLLRFLNWIPLGYIFETQQIETLIFKFLSVPMFRNVTLKCLSEIAGLTAANYDENFATLFKDTMVQLEQIVGQNMNMNHVFKHGSDTEQELVLNLAMFLCTFLKEHGKLVEDAKYVDYLNQALMYLVMISEVEDVEVFKICLEYWNSLVEDLYNSEFFHPTLESTKRQQVYPRRRFYAPILSKVRFIMISRMAKPEEVLVVENENGEVVREFMKDTNSINLYKNMRETLVFLTHLDSVDTDRIMTLKLLNQVNGSEFSWKNLNTLCWAIGSISGAFCEEDEKRFLVTVIKDLLGLCEQKKGKDNKAIIASNIMYVVGQYPRFLRAHWKFLKTVVNKLFEFMHETHDGVQDMACDTFIKIAIKCRRYFVTIQPNEACTFIDEILTTMSSIICDLQPQQVHTFYEAVGYMISAQVDQVQQDVLIERYMQLPNQVWDDIISRASKNVDFLKNMTAVKQLGSILKTNVAACKALGHAYVIQLGRIYLDMLNVYKITSENIIQAIEVNGVNVNNQPLIKTMHVVKKETLNLISEWVSRSNDNQLVMDNFIPPLLDAILLDYQRCKVPSAREPKVLSAMAIIVHKLRQHITNEVPKIFDAVFECTLDMINKNFEDFPQHRLSFYELLQAVNAHCFKAFLNIPPAQFKLVFDSVVWAFKHTMRNVADMGLNILFKMLQNLDQHPGAAQSFYQTYFTDILMQIFSVVTDTSHTAGLPNHAIILAYMFSLVENRKITVNLGPIPDNMIFIQEYVASLLKSAFTHLSDNQVKVFVTGLFNLDENVQAFKEHLRDFLIQIREATGEDDSDLYLEEREAALAEEQSNKHQMQRNIPGMLNPHELPEDMQDE
# B5: 14-3-3epsilon (protein)
# chain: MTERENNVYKAKLAEQAERYDEMVEAMKKVASMDVELTVEERNLLSVAYKNVIGARRASWRIITSIEQKEENKGAEEKLEMIKTYRGQVEKELRDICSDILNVLEKHLIPCATSGESKVFYYKMKGDYHRYLAEFATGSDRKDAAENSLIAYKAASDIAMNDLPPTHPIRLGLALNFSVFYYEILNSPDRACRLAKAAFDDAIAELDTLSEESYKDSTLIMQLLRDNLTLWTSDMQAEEVDPNAGDGEPKEQIQDVEDQDVS
# B6: yki (protein)
# chain: MLTTMSASSNTNSLIEKEIDDEDMLSPIKSNNLVVRVNQDTDDNLQALFDSVLNPGDAKRPLQLPLRMRKLPNSFFTPPAPSHSRANSADSTYDAGSQSSINIGNKASIVQQPDGQSPIAAIPQLQIQPSPQHSRLAIHHSRARSSPASLQQNYNVRARSDAAAANNPNANPSSQQQPAGPTFPENSAQEFPSGAPASSAIDLDAMNTCMSQDIPMSMQTVHKKQRSYDVISPIQLNRQLGALPPGWEQAKTNDGQIYYLNHTTKSTQWEDPRIQYRQQQQILMAERIKQNDVLQTTKQTTTSTIANNLGPLPDGWEQAVTESGDLYFINHIDRTTSWNDPRMQSGLSVLDCPDNLVSSLQIEDNLCSNLFNDAQAIVNPPSSHKPDDLEWYKIN
# Legend:
# Assay in all cases: MAPPIT interaction score (arbitrary units); higher = stronger binary interaction signal, active = hit call of the paper
# 14-3-3epsilon = conditions: pair source set: Lit-BM-16
# Protocol: (§1)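 MAPPIT in HEK293T cells: Drosophila bait and prey ORFs (from the FlyBi ORF collection) were co-transfected in quadruplicate, with two wells stimulated by erythropoietin. Interaction-dependent JAK-STAT activation was read out with a STAT-responsive firefly luciferase reporter. Positive calls use the 99th percentile of random reference set (RRS) scores within each batch […]. Batches Dvs01 and Dvs02 used the N-N configuration and Dvs04 the N-C configuration. Pairs come from FlyBi screens, CuraGen, DPiM, Finley Y2H, Lit-BM-16, Lit-BS-16 and RRS.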
# CG5174 = conditions: MAPPIT configuration: N-N; pair source set: Curagen_low_conf
# Protocol: as §1
# LamC = conditions: MAPPIT configuration: N-N; pair source set: DPIM
# Protocol: as §1
# mon2 = conditions: MAPPIT configuration: N-N; pair source set: Curagen_low_conf
# Protocol: as §1
# par-1 = conditions: pair source set: Lit-BM-16
# Protocol: as §1
# sol = conditions: MAPPIT configuration: N-N; pair source set: Curagen_low_conf
# Protocol: as §1
# tral = conditions: MAPPIT configuration: N-N; pair source set: Lit-BS-16
# Protocol: as §1
# 7B2 = conditions: MAPPIT configuration: N-N; pair source set: Finley_Y2H
# Protocol: as §1
# CG10591 = conditions: MAPPIT configuration: N-N; pair source set: Curagen_low_conf
# Protocol: as §1
# CSN7 = conditions: MAPPIT configuration: N-N; pair source set: Lit-BM-16
# Protocol: as §1
# PICK1 = conditions: MAPPIT configuration: N-N; pair source set: screen_1
# Protocol: as §1
# 128up = conditions: MAPPIT configuration: N-N; pair source set: DPIM
# Protocol: as §1
# ACOX1 = conditions: MAPPIT configuration: N-N; pair source set: Curagen_low_conf
# Protocol: as §1
# mbo = conditions: pair source set: Lit-BM-16
# Protocol: as §1
# 14-3-3zeta = conditions: pair source set: Lit-BM-16
# Protocol: as §1
# yki = conditions: MAPPIT configuration: N-N; pair source set: Lit-BM-16
# Protocol: as §1
# hpo = conditions: MAPPIT configuration: N-N; pair source set: Lit-BM-16
# Protocol: as §1
# sd = conditions: MAPPIT configuration: N-C; pair source set: Lit-BM-16
# Protocol: as §1
# 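Further: HEK293T cells with Epo stimulation, STAT-responsive firefly luciferase reporter, fold induction versus unstimulated cells divided by the larger fold induction of two negative controls lacking either bait or prey.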
binder,measurement,setting,value
B1,MAPPIT interaction score,14-3-3epsilon; MAPPIT configuration: N-N,3.94 (active)
same,MAPPIT interaction score,CG5174,0.738
same,MAPPIT interaction score,LamC,0.222
same,MAPPIT interaction score,mon2,0.305
same,MAPPIT interaction score,par-1; MAPPIT configuration: N-C,-0.258
same,MAPPIT interaction score,par-1; MAPPIT configuration: N-N,-0.148
same,MAPPIT interaction score,sol,1.59
same,MAPPIT interaction score,tral,0.0264
B2,MAPPIT interaction score,7B2,-0.195
same,MAPPIT interaction score,CG10591,0.0604
same,MAPPIT interaction score,CSN7,4.26 (active)
same,MAPPIT interaction score,PICK1,2.03
B3,MAPPIT interaction score,128up,-0.0936
B4,MAPPIT interaction score,ACOX1,1.6
same,MAPPIT interaction score,mbo; MAPPIT configuration: N-C,1.34
same,MAPPIT interaction score,mbo; MAPPIT configuration: N-N,1.54
B5,MAPPIT interaction score,14-3-3zeta; MAPPIT configuration: N-C,1.51
same,MAPPIT interaction score,14-3-3zeta; MAPPIT configuration: N-N,4.99 (active)
same,MAPPIT interaction score,par-1; MAPPIT configuration: N-C,-0.702
same,MAPPIT interaction score,par-1; MAPPIT configuration: N-N,-0.144
same,MAPPIT interaction score,yki,0.198
B6,MAPPIT interaction score,14-3-3epsilon; MAPPIT configuration: N-C,2.04
same,MAPPIT interaction score,14-3-3epsilon; MAPPIT configuration: N-N,2.25
same,MAPPIT interaction score,hpo,0.208
same,MAPPIT interaction score,sd,0.32
